Test results from PubChem BioAssay (EPA / NIEHS).
Activity calls are given as the source filed them. The calls were made as follows: active = hit-call score of the fitted dose curve at least 0.9, where 1 is the maximum; inactive = score below 0.9.

read-out: Thrombomodulin, THBD (gene 7056); assay: BSK_3C_Thrombomodulin: BioMAP Diversity Plus: 3C Assay for Thrombomodulin Biomarker Activity (AID 2283029); conditions: primary human endothelial cells (HUVEC); actives raise or lower the signal
Procedure: BSK_3C is a cell-based, multiplexed-readout assay that uses umbilical vein endothelium, a human vascular primary cell, with measurements taken at 24 hours after chemical dosing in a 96-well plate.BSK_3C_Thrombomodulin is an assay component measured in the BSK_3C assay. It measures Thrombomodulin antibody related to regulation of gene expression using ELISA technology.Data from the assay component BSK_3C_Thrombomodulin was analyzed into 1 assay endpoint. This assay endpoint, BSK_3C_Thrombomodulin, was analyzed with bidirectional fitting relative to DMSO as the negative control and baseline of activity. Using a type of binding reporter, gain or loss-of-signal activity can be used to understand changes in the signaling as they relate to the gene THBD. Furthermore, this assay endpoint can be referred to as a primary readout, because this assay has produced multiple assay endpoints where this one serves a signaling function. To generalize the intended target to other relatable targets, this assay endpoint is annotated to the gpcr intended target family, where the subfamily is rhodopsin-like receptor.
The levels of cell surface (or secreted, indicated by the prefix "s") biomarker endpoints were measured by ELISA. Overt cytotoxicity to cells in confluent adherent cultures (all systems other than the BT system) was assessed by measuring total protein levels using sulforhodamine B (SRB) staining in parallel cultures at the time of biomarker measurements, indicated as SRB endpoints. For proliferation assays for adherent cell types, individual cell types are cultured at sub-confluence and relative cell numbers quantified by SRB staining at time points optimized for each system (48 h: 3C and CASM3C systems; 72 h: BT and HDF3CGF systems; 96 h: SAg system). SRB was performed by staining cells with 0.1% SRB after fixation with 10% TCA and reading wells at 560 nm.Viability and proliferation of PBMC (T cells) was quantified by Alamar Blue reduction for the SAg and BT systems. For PBMC viability (referred to as PBMC Cytotoxicity within the assay endpoint names), cells were plated (75,000/well in a 96-well plate) and then chemical samples added for 1 h before addition of activators, SEB and TSST-1 (20 ng/mL final concentration each). Cells were incubated for 90 h. Then, Alamar Blue (20 uL/well) (Invitrogen, Cat DAL1100) was added for 6 h, and the plates were read with a fluorescence microplate reader at 546/580 nm (excitation/emission). For PBMC proliferation, cells were plated and activated as above but incubated for only 16 h prior to addition of Alamar Blue. Plates were read after 6 h.

Structure (SMILES)	outcome	AC50
COc1nc(C)nc(NC(=O)NS(=O)(=O)c2ccccc2CCC(F)(F)F)n1	inactive	
CCON=C(CC)C1=C(O)CC(c2c(C)cc(C)cc2C)CC1=O (stereo not given)	inactive	
Fc1ccc(Oc2ccnc3cc(Cl)cc(Cl)c23)cc1	inactive	
CCOc1cc(Oc2ccc(C(F)(F)F)cc2Cl)ccc1[N+](=O)[O-]		4940 nM (active)
COc1ccc(C(c2ccc(OC)cc2)C(Cl)(Cl)Cl)cc1	inactive	
C#CCOS(=O)OC1CCCCC1Oc1ccc(C(C)(C)C)cc1 (stereo not given)	inactive	
N#Cc1nn(-c2c(Cl)cc(C(F)(F)F)cc2Cl)c(N)c1S(=O)C(F)(F)F (stereo not given)	inactive	
CC(C)C1(C)N=C(c2nc3ccccc3cc2C(=O)O)NC1=O (stereo not given)	inactive	
COC(=O)c1ccccc1C(=O)OC	inactive	
O=C(O)c1nc(Cl)ccc1Cl	inactive	
CN(C)C(=S)SSC(=S)N(C)C	inactive	
CCc1nn(C)c(C(=O)NCc2ccc(C(C)(C)C)cc2)c1Cl	inactive	
Cc1c(F)c(F)c(COC(=O)C2C(/C=C(\Cl)C(F)(F)F)C2(C)C)c(F)c1F (stereo not given)	inactive	
COC(=O)C=C(C)OP(=O)(OC)OC	inactive	
CCCC1COC(Cn2cncn2)(c2ccc(Cl)cc2Cl)O1 (stereo not given)	inactive	
CCCCC(CC)COC(=O)c1ccccc1C(=O)OCC(CC)CCCC (stereo not given)	inactive	
OC(c1ccc(Cl)cc1)(c1cncnc1)c1ccccc1Cl (stereo not given)	inactive	
COc1nc(NC(C)C)nc(NC(C)C)n1		148 nM (active)
CC1=C(C(=O)Nc2ccccc2)SCCO1	inactive	
CCOC(=O)C(Cl)Cc1cc(-n2nc(C)n(C(F)F)c2=O)c(F)cc1Cl (stereo not given)	inactive	

Structure (SMILES)	outcome	AC50
COc1cnc(OC)n2nc(NS(=O)(=O)c3c(OCC(F)F)cccc3C(F)(F)F)nc12	inactive	
CS/C(C)=N/OC(=O)N(C)SN(C)C(=O)O/N=C(\C)SC	inactive	
CCOC(=O)CC(SP(=S)(OC)OC)C(=O)OCC (stereo not given)	inactive	
CCCCNC(=O)n1c(NC(=O)OC)nc2ccccc21	inactive	
COC(=O)N(OC)c1ccccc1COc1ccn(-c2ccc(Cl)cc2)n1		3970 nM (active)
CCNc1nc(Cl)nc(NC(C)C)n1	inactive	
COP(N)(=O)SC (stereo not given)	inactive	
O=C(O)COc1nc(Cl)c(Cl)cc1Cl	inactive	
CON(C)C(=O)Nc1ccc(Cl)c(Cl)c1	inactive	
CNC(=O)ON=CC(C)(C)SC	inactive	
CO/C=C(/C(=O)OC)c1ccccc1Oc1cc(Oc2ccccc2C#N)ncn1	inactive	
CC(Oc1ccc(Cl)cc1Cl)C(=O)O (stereo not given)	inactive	
CC1COC(Cn2cncn2)(c2ccc(Oc3ccc(Cl)cc3)cc2Cl)O1 (stereo not given)	inactive	
Oc1ccccc1-c1ccccc1	inactive	
N#CC(CCc1ccc(Cl)cc1)(Cn1cncn1)c1ccccc1 (stereo not given)	inactive	
CCOP(=S)(OCC)SCn1c(=O)oc2cc(Cl)ccc21	inactive	
C=CCC1=C(C)C(OC(=O)C2C(C=C(C)C)C2(C)C)CC1=O (stereo not given)	inactive	
O=C(Nc1ccccc1)Nc1ccnc(Cl)c1		1430 nM (active)
CC(C)(C)c1ccc(CSc2cnn(C(C)(C)C)c(=O)c2Cl)cc1	inactive	
CCCCNC(=O)OCC#CI	inactive	
